C diff HTS: C. difficile growth inhibitors, primary screen, HTS; Clostridium difficile clinical isolate growth, OD600, 24 h; active compounds read low; growth activity, negative = inhibition, % at 16 µg/mL (by protocol); 86,000 compounds, 0.25% hits;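 active = mean growth activity at or below -80% and every replicate also at or below -80%; inconclusive = mean at or below -80% but some replicate above -80%; inactive = mean growth activity above -80%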;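 note: 0% = DMSO wells and -100% = levofloxacin 16 µg/mL wells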
T cruzi growth-1: T. cruzi intracellular proliferation inhibitors, primary screen, cell-based, beta-gal Tulahuen parasites, NIH3T3 host, luminescence. T. cruzi beta-gal in NIH3T3, GalScreen luminescence, 90 h. inhibition, % at 8.34 µM. 77,000 compounds, 5.9% hits. AID 624255, 2012;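 active = mean inhibition above about 93%, with at least 55% of replicates each passing it, limit read from the data, passing the limit was not always enough; inconclusive = only one of those two conditions holds; inactive = neither condition holds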
T cruzi growth-2: T. cruzi intracellular proliferation inhibitors, confirmation, cell-based, NIH3T3 host, beta-gal parasite, luminescence, cherry-pick; shares compounds with T cruzi growth-1; T. cruzi beta-gal in NIH3T3, GalScreen luminescence, 90 h; inhibition, % at 8.35 µM; 5,600 compounds, 72% hits; AID 651739, 2012;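 active = mean replicate inhibition above about 95% and at least 55% of replicates individually reaching it, limit read from the data; inconclusive = only one of the two criteria is met; inactive = neither criterion is met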
T cruzi growth-3: inhibitors of intracellular T. cruzi replication, confirmation, NIH3T3 host cells, beta-gal parasites, cherry-pick, set 2; 5,600 compounds, 21% hits; T. cruzi beta-gal in NIH3T3, GalScreen luminescence, 90 h; shares compounds with T cruzi growth-1; AID 651740, 2012; inhibition, % at 2.09 µM;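 active = mean inhibition above about 95%, with at least 55% of replicates also reaching it, limit read from the data; inconclusive = meets just one of the two conditions; inactive = meets neither condition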;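 note: plate controls were neutral control median for no effect and positive control median for full effect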
NIH3T3 tox: cytotoxicity in mouse NIH/3T3 fibroblasts, confirmation, cytotoxicity control for T. cruzi proliferation inhibitor project, cell-based, cherry-pick, single point; cytotoxicity (signal decrease), % at 8.35 µM; shares compounds with T cruzi growth-1; NIH/3T3 viability, CellTiter-Glo ATP luminescence, 90 h; 5,600 compounds, 14% hits;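 active = mean signal decrease across replicates above about 35% based on untreated-well scatter, with enough replicates individually passing, limit read from the data; inconclusive = no rule stated though some were filed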;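 note: 0% = median of neutral control wells and 100% = median of positive control wells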
3T3 cytotox 2: NIH/3T3 fibroblast cytotoxicity, confirmation, cytotoxicity control, cell-based, cherry-pick, single point, set 2; shares compounds with T cruzi growth-1; 5,600 compounds, 56% hits; inhibition, % at 24.9 µM; NIH/3T3 viability, CellTiter-Glo ATP luminescence, 90 h; AID 651744, 2012;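 active = mean loss of cell viability signal at or above a set limit, and enough replicates individually reaching it; inconclusive = meets only the mean limit or only the replicate share; inactive = meets neither condition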;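 note: 0% = median of neutral control wells and 100% = median of positive control wells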
* = called active by the depositor; ? = inconclusive; · = no result shown; + = active, no number. This is one part of a sample in which hits are shown more often than they occur.

SMILES	C diff HTS	T cruzi growth-1	T cruzi growth-2	T cruzi growth-3	NIH3T3 tox	3T3 cytotox 2
C[C@H]1CCCCO[C@H](CN(C)S(=O)(=O)c2ccc(Cl)cc2)[C@@H](C)CN([C@@H](C)CO)C(=O)c2cc(NC(=O)Nc3ccc(C(F)(F)F)cc3)ccc2O1	1	75	·	·	·	·
C[C@@H]1CN([C@@H](C)CO)S(=O)(=O)c2ccc(C3=CCCCC3)cc2O[C@H]1CN(C)C(=O)Cc1ccccc1	-9	?	105*	41	53*	52*
CN1C(=O)c2cc(NC(=O)C3CCCCC3)ccc2OC[C@@H]2O[C@H](CC(=O)NCC3CCCCC3)CC[C@@H]21	-3	·	·	·	·	·
C[C@H](CO)N1C[C@H](C)[C@H](CN(C)C(=O)NC2CCCC2)Oc2cc(C#Cc3ccc(F)cc3)ccc2S1(=O)=O	-9	104*	95*	116*	-5	61*
C[C@H](NC(=O)[C@H]1[C@H](CO)[C@H]2Cn3c(cccc3=O)[C@@H]1N2C(=O)C1CC1)c1ccccc1	-2	101*	6	-25	-3	-22
CO[C@@H]1CN(C)C(=O)c2cc(NS(=O)(=O)c3cccc(F)c3)ccc2OC[C@@H](C)N(Cc2cc(F)ccc2F)C[C@@H]1C	12	100*	115*	43	2	93*
COCC#Cc1ccc2c(c1)O[C@@H](CN(C)Cc1ccccc1F)[C@@H](C)CN([C@H](C)CO)S2(=O)=O	-5	5	·	·	·	·
CC(C)NC(=O)N1[C@@H](C#N)[C@@H](c2ccc(C#CC3CCCCC3)cc2)[C@@H]1CO	-14	63	·	·	·	·
Cc1ccc(S(=O)(=O)N(C)C[C@H]2Oc3cc(Br)ccc3S(=O)(=O)N([C@@H](C)CO)C[C@H]2C)cc1	4	·	·	·	·	·
COc1ccc(NC(=O)Nc2ccc3c(c2)C(=O)N([C@H](C)CO)C[C@H](C)[C@@H](CN(C)S(=O)(=O)c2ccc(Cl)cc2)OCCCC[C@@H](C)O3)cc1	3	92	·	·	·	·
N#C[C@H]1[C@@H](c2ccccc2)[C@H](CO)N1C(=O)c1cc(Cl)cc(Cl)c1	11	?	?	-15	-1	-5
C[C@@H]1CCCCO[C@@H](CN(C)Cc2ccc(Cl)c(Cl)c2)[C@H](C)CN([C@@H](C)CO)C(=O)c2cc(N(C)C)ccc2O1	15	·	·	·	·	·
CCC(=O)N(C)C[C@H]1[C@H](c2ccc(-c3cccnc3)cc2)[C@@H](CO)N1C(C)=O	-7	55	·	·	·	·
CS(=O)(=O)N1CCCCN2[C@H](CO)[C@H](c3ccc(C4=CCCC4)cc3)[C@@H]2C1	-3	51	·	·	·	·
O=C(Nc1ccc(Cl)cc1)N[C@@H]1CC[C@H](CCn2cc(-c3ccccc3F)nn2)O[C@@H]1CO	-12	102*	98*	53	4	?
COc1cccc(-c2ccc3c(c2)[C@@H]2[C@@H](CCN2C(=O)C2CCOCC2)[C@@H](CO)N3)c1	-1	103*	101*	?	13	17
C[C@@H]1CCCCO[C@H](CN(C)C(=O)c2ccccc2)[C@H](C)CN([C@@H](C)CO)C(=O)c2cc(NC(=O)CCCCCC(=O)Nc3ccccc3N)ccc2O1	-1	99*	107*	103*	5	2
O=C(CC1CC1)Nc1ccc2c(c1)[C@H]1C[C@H](CC(=O)NC3CCCC3)O[C@H](CO)[C@H]1O2	·	-15	·	·	·	·
O=C(C[C@@H]1C[C@@H]2c3cc(NC(=O)Nc4ccccc4)ccc3O[C@@H]2[C@H](CO)O1)NC1CCCCC1	·	12	·	·	·	·
CN1[C@H](C(=O)Nc2ccccc2)[C@@H](CO)[C@@H]2Cn3c(ccc(-c4ccc(F)cc4)c3=O)[C@@H]21	-6	+	103*	11	-16	11
C[C@@H]1CCCCO[C@@H](CN(C)Cc2ccc(C(F)(F)F)cc2)[C@@H](C)CN([C@H](C)CO)C(=O)c2cc(NC(=O)Nc3ccc(F)cc3)ccc2O1	·	102*	101*	72	11	25
CN(C)C(=O)c1ccc(-c2ccc(C3[C@H]4CNC[C@@H]3N4C(=O)Nc3cccc(Cl)c3)cc2)cc1 (stereo not given in full)	-3	·	·	·	·	·
CN1C(=O)c2cc(NC(=O)Cc3ccccc3)ccc2OC[C@H]2O[C@@H](CC(=O)O)CC[C@@H]21	-7	9	·	·	·	·
CO[C@H](CN(C)S(=O)(=O)c1cccc(Cl)c1)[C@@H](C)CN([C@@H](C)CO)S(=O)(=O)c1ccc(Cl)cc1	·	91	·	·	·	·
CC(C)NC(=O)N(C)C[C@@H]1Oc2ccc(NC(=O)CCCCCC(=O)Nc3ccccc3N)cc2CC(=O)N([C@H](C)CO)C[C@H]1C	-5	-15	·	·	·	·
SMILES	C diff HTS	T cruzi growth-1	T cruzi growth-2	T cruzi growth-3	NIH3T3 tox	3T3 cytotox 2
C[C@H]1CN([C@@H](C)CO)C(=O)c2cc(C#CC3CCCCC3)cnc2O[C@@H]1CN(C)S(=O)(=O)c1ccc(F)cc1	1	108*	100*	91	13	95*
CCc1cnc(N2[C@@H](C#N)[C@H](c3ccc(C#CCC4CCCC4)cc3)[C@@H]2CO)s1	-7	105*	108*	?	-7	12
C[C@@H]1CCCCO[C@@H](CN(C)S(=O)(=O)c2cccs2)[C@H](C)CN([C@@H](C)CO)C(=O)c2cc(NS(=O)(=O)c3ccc(Cl)cc3)ccc2O1	0	96*	98*	66	0	14
COc1ccc(NC(=O)N(C)C[C@H]2OCCCC[C@@H](C)Oc3ccc(NC(=O)CCC(F)(F)F)cc3C(=O)N([C@@H](C)CO)C[C@H]2C)cc1	-2	60	·	·	·	·
C[C@@H]1CN([C@H](C)CO)S(=O)(=O)c2ccc(C3=CCCC3)cc2O[C@@H]1CN(C)C(=O)c1cccnc1	-4	8	·	·	·	·
Cc1ccc(-c2cnc3c(c2)C(=O)N([C@@H](C)CO)C[C@H](C)[C@H](CN(C)Cc2ccccc2F)O3)cc1	4	100*	107*	32	9	44*
C[C@@H]1CN([C@H](C)CO)C(=O)c2cccc(NC(=O)C3CCCCC3)c2O[C@@H]1CN(C)Cc1ccc2c(c1)OCO2	4	16	·	·	·	·
CCCC(=O)Nc1ccc2c(c1)OC[C@@H](C)N(C(=O)c1ccccn1)C[C@@H](C)[C@H](OC)CN(C)C2=O	·	40	·	·	·	·
C[C@H]1CN([C@@H](C)CO)S(=O)(=O)c2ccc(-c3ccc(F)cc3)cc2O[C@H]1CN(C)C(=O)Nc1ccc(F)cc1	·	120*	101*	81	62*	76*
O=C(Nc1ccc(F)cc1)N[C@@H]1CC[C@H](CC(=O)N2CCOCC2)O[C@@H]1CO	·	5	·	·	·	·
O=S(=O)(c1ccccc1F)N1CCCCN2[C@H](C1)[C@@H](c1ccc(-c3ccccc3)cc1)[C@@H]2CO	5	69	·	·	·	·
C[C@@H]1CN([C@H](C)CO)S(=O)(=O)c2ccc(C#CCN(C)C)cc2O[C@H]1CN(C)S(=O)(=O)c1cccc(F)c1	2	·	·	·	·	·
